# Experimental data from PubChem BioAssay (Tox21).
# Where “and” joins values, the source holds several entries; their conditions need not be identical. Equal entries are not always repeated. Records with an inconclusive call do not appear. Where a call stands in place of a potency, no number is given. Some compounds were tested as several samples or in several runs, with calls that do not always agree. Calls of active or inactive are those of the source. Unless noted, calls follow the shape of the dose curve; as a rule, active = well fitted curve in the direction sought with a large enough effect in the repeat runs; inconclusive = weak or mixed curves; inactive = no such curve, though single readings can be large; an effect the other way counts as inactive or inconclusive.
# Experiments:
# [1] = qHTS assay to identify small molecule antagonists of the thyroid receptor (TR) signaling pathway - cell viability counter screen (AID 743064); also: nearly all actives have a fitted effect of over 50% in size; also: potency is read from the fitted curve at half-maximal effect
# Method in brief: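 Rat GH3 pituitary tumor cells stably expressing two TR response elements driving luciferase were plated, rested 4 h, then dosed with library compounds and T3 (1 nM final). After 23.5 h at 37 °C, CellTiter-Fluor was added for 30 min and fluorescence recorded.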
# [2] = qHTS assay to identify small molecule antagonists of the thyroid receptor (TR) signaling pathway (AID 743065); also: nearly all actives have a fitted effect of over 55% in size; also: potency is read from the fitted curve at half-maximal effect
# Method in brief: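 GH3.TRE-Luc rat pituitary cells carrying two TR response elements driving luciferase were plated for 4 h, given compound plus 1 nM T3 (final), and incubated 23.5 h at 37 C. ONE-Glo luminescence measured reporter inhibition; CellTiter-Fluor fluorescence tracked cytotoxicity.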
# [3] = test system: thyroid hormone receptor (rat, GH3 cells); test: qHTS assay to identify small molecule agonists of the thyroid receptor (TR) signaling pathway (AID 743066; calls by dose curve)
# [4] = qHTS assay to identify small molecule antagonists of the estrogen receptor alpha (ER-alpha) signaling pathway - cell viability counter screen (AID 743074; calls by dose curve;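 also: HEK293 cells carrying ER-alpha-UAS-bla reporter stimulated with 17beta-estradiol; nearly all actives have a fitted effect of over 45% in size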)
# [5] = qHTS assay to identify small molecule antagonists of the estrogen receptor alpha (ER-alpha) signaling pathway using the BG1 cell line - cell viability counter screen (AID 743081);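 also: compound given together with 17beta-estradiol as the ER stimulus; series mostly up to about 70 µM; nearly all actives have a fitted effect of over 45% in size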
# [6] = target: Aromatase (Homo sapiens) (UniProt P11511); test: qHTS assay to identify aromatase inhibitors (AID 743083); also: series mostly up to about 70 µM; nearly all actives have a fitted effect of over 55% in size
# [7] = qHTS assay to identify aromatase inhibitors - cell viability counter screen (AID 743084);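 also: cells stimulated with testosterone during compound exposure; nearly all actives have a fitted effect of over 55% in size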
# [8] = target: Aryl hydrocarbon receptor (Homo sapiens) (UniProt P35869); test: qHTS assay to identify small molecule that activate the aryl hydrocarbon receptor (AhR) signaling pathway (AID 743085);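 also: HG2L7.5c1 human HepG2 liver cells with stably integrated DRE-driven firefly reporter; series mostly up to about 70 µM; nearly all actives have a fitted effect of over 15% in size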
# Method in brief: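 Compounds were tested in HepG2 hepatocellular carcinoma cells harbouring a stably integrated luciferase gene under control of 20 DREs. Increased reporter signal after 24 h treatment at 37C was taken as AhR activation.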
# [9] = qHTS assay to identify small molecule that activate the aryl hydrocarbon receptor (AhR) signaling pathway - cell viability counter screen (AID 743086);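 also: HepG2 liver cells carrying the AhR DRE luciferase reporter; series mostly up to about 70 µM; nearly all actives have a fitted effect of over 45% in size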
# Method in brief: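 HepG2-AhR-luc (HG2L7.5c1) cells, 4000/well, were preincubated 5 h at 37C, exposed to compound in qHTS format for 24 hr at 37C, then given CellTiter-Fluor for 30 min; viability was read as fluorescence in the reporter wells.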
# [10] = qHTS assay for small molecule agonists of the antioxidant response element (ARE) signaling pathway (AID 743202; active = well fitted activation curve with a large enough effect in the signal ratio in the repeat runs, not every such curve was filed as active; the % refers to the signal ratio; also: potency is read from the fitted curve at half-maximal effect)
# Method in brief: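 Read-out: LiveBLAzer B/G FRET substrate fluorescence after 2 h at room temperature, following 16 h compound treatment at 37 C of HepG2 cells carrying an ARE-driven beta-lactamase reporter.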
# [11] = qHTS assay for small molecule agonists of the antioxidant response element (ARE) signaling pathway - cell viability counter screen (AID 743203; calls by dose curve; also: nearly all actives have a fitted effect of over 55% in size)
# Method in brief: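 Cells (ARE-bla HepG2, 2,000/well) receive DMSO-dissolved compounds after a 5 hrs rest. Plates incubate 16 hrs at 37C/5% CO2. CellTiter-Glo luminescence is then recorded after 30 min at room temperature.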
# [12] = qHTS assay for small molecule activators of the heat shock response signaling pathway - cell viability counter screen (AID 743209); also: nearly all actives have a fitted effect of over 50% in size
# Method in brief: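 Quantitative HTS format, Tox21 10K library. HeLa cells carrying an HSE-driven beta-lactamase reporter were treated 5 h at 37 C, then assessed for viability by CellTiter-Glo luminescence.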
# [13] = target: Peroxisome proliferator-activated receptor gamma (Homo sapiens) (UniProt P37231); test: qHTS assay to identify small molecule agonists of the peroxisome proliferator-activated receptor gamma (PPARg) signaling pathway (AID 743094; active = well fitted activation curve with a large enough effect in the signal ratio in the repeat runs, not every such curve was filed as active; the % refers to the signal ratio)
# Method in brief: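 Stably transfected HEK293H cells (GeneBLAzer PPARg UAS-bla) were incubated with test substances for 17 h at 37C after a 5 h pre-incubation; beta-lactamase activity was then detected by FRET substrate fluorescence.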
# [14] = target: Peroxisome proliferator-activated receptor gamma (Homo sapiens) (UniProt P37231); test: qHTS assay to identify small molecule antagonists of the peroxisome proliferator-activated receptor gamma (PPARg) signaling pathway (AID 743191; calls by dose curve; also: series mostly up to about 63 µM; nearly all actives have a fitted effect of over 30% in size)
# Method in brief: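 GeneBLAzer PPARg UAS-bla HEK293H cells carrying a UAS-driven beta-lactamase reporter were plated at 3000 cells/well, preincubated 5 h at 37C, then given compound for 17 h at 37C; LiveBLAzer B/G FRET substrate was read after 1 h at room temperature.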
# [15] = qHTS assay to identify small molecule antagonists of the peroxisome proliferator-activated receptor gamma (PPARg) signaling pathway - cell viability counter screen (AID 743194); details: Potency: co-treated with 50 nM rosiglitazone; also: nearly all actives have a fitted effect of over 55% in size
# Method in brief: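 PPARg-UAS-bla HEK293H cells were plated, rested 5 h at 37 C, then treated with compounds plus rosiglitazone (50 nM final) for 17 h at 37 C; viability was then read by CellTiter-Glo luminescence after 30 min at room temperature.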
# [16] = qHTS assay for small molecule activators of the heat shock response signaling pathway (AID 743210; active = well fitted activation curve with a large enough effect in the signal ratio in the repeat runs, with a control signal flat, not every such curve was filed as active; the % refers to the signal ratio; also: series mostly up to about 63 µM)
# Method in brief: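 HSE-bla HeLa cells (beta-lactamase reporter under heat shock response elements) were exposed to compounds for 5 h at 37 C, then loaded with LiveBLAzer B/G FRET substrate for 2.5 h at room temperature before fluorescence reading.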
# Aryl hydrocarbon receptor (Homo sapiens), sequence (P35869 whole entry, looked up): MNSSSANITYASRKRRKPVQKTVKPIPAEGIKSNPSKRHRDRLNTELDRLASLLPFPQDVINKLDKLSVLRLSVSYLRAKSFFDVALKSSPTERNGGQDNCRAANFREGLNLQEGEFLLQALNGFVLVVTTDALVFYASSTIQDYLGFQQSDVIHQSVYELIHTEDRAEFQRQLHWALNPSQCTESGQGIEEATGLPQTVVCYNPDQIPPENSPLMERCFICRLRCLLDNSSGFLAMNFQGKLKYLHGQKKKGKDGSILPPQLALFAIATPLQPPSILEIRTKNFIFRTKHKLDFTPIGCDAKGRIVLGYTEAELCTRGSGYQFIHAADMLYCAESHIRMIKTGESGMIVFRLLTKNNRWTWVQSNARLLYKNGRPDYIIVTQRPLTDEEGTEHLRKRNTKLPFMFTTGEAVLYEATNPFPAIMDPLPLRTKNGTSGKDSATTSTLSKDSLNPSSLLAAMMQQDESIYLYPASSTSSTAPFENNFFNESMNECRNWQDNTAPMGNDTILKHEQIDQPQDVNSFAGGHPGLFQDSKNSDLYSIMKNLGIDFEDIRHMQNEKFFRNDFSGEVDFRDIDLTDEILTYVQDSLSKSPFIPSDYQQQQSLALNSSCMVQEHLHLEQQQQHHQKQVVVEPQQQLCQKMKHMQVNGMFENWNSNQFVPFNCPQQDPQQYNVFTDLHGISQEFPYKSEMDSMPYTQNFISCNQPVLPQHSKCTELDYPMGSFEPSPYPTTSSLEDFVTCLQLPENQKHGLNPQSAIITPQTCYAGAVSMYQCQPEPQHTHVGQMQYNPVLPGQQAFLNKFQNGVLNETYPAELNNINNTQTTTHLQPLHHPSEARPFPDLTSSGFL
# Aromatase (Homo sapiens), sequence (P11511 whole entry, looked up): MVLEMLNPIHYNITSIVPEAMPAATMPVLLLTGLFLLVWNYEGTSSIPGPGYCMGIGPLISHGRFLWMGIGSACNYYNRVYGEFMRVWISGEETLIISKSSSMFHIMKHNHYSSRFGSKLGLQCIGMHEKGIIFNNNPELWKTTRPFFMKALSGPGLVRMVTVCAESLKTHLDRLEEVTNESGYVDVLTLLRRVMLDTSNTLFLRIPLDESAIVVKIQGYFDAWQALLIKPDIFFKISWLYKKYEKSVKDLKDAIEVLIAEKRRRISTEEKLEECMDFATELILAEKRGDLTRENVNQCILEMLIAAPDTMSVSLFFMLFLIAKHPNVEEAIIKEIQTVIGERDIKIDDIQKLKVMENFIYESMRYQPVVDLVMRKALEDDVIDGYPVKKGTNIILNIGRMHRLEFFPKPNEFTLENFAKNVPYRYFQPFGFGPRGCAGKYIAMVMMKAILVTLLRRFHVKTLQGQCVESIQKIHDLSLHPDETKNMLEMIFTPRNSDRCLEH
# Peroxisome proliferator-activated receptor gamma (Homo sapiens), sequence (P37231 whole entry, looked up): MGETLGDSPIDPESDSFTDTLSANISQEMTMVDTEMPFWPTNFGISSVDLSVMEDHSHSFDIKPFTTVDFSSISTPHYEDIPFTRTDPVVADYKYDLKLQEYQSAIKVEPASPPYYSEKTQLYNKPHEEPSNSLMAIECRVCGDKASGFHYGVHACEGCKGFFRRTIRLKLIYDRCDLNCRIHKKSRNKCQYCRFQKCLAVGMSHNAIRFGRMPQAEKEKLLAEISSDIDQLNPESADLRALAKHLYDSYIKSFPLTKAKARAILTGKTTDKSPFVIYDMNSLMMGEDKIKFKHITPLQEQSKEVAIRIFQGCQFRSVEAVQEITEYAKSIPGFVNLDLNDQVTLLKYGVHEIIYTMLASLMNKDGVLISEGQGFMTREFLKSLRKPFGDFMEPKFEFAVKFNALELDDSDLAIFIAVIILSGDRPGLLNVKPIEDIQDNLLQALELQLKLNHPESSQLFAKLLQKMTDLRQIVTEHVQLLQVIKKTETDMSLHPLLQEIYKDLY
smiles,measurement,setting,value
[CH3][Sn]([CH3])([Cl])[Cl],Potency,[1],55.4 µM (active) and inactive
same,Potency,[2],55.4 µM (active) and 68.6 µM (active)
same,Potency,[3],inactive
same,Potency,[4],inactive
same,Potency,[5],inactive
same,Potency,[6],inactive
same,Potency,[7],inactive
same,Potency,[8],inactive
same,Potency,[9],inactive
same,Potency,[10],34.4 µM (active)
same,Potency,[11],inactive
same,Potency,[12],inactive
BrCC(Br)C1CCC(Br)C(Br)C1 (centres undefined),Potency,[1],68.2 µM (active)
same,Potency,[2],48.3 µM (active)
same,Potency,[3],inactive
same,Potency,[4],inactive
same,Potency,[5],inactive
same,Potency,[6],inactive
same,Potency,[7],inactive
same,Potency,[9],inactive
same,Potency,[13],inactive
same,Potency,[14],inactive
same,Potency,[15],inactive
same,Potency,[11],inactive
same,Potency,[12],inactive
same,outcome,[16],inactive
Oc1ccc(Cl)c(Cl)c1Cl,Potency,[1],inactive
same,Potency,[2],inactive
same,Potency,[3],inactive
same,Potency,[4],inactive
same,Potency,[5],inactive
same,Potency,[6],inactive
same,Potency,[7],inactive
same,Potency,[9],inactive
same,Potency,[15],inactive
same,Potency,[11],inactive
same,Potency,[12],inactive
same,outcome,[16],inactive
O=Cc1ccc2c(c1)OCO2,Potency,[1],inactive
same,Potency,[2],inactive
same,Potency,[3],inactive
same,Potency,[4],inactive
same,Potency,[5],inactive
same,Potency,[6],inactive
same,Potency,[7],inactive
same,Potency,[8],inactive
same,Potency,[9],inactive
same,Potency,[13],inactive
same,Potency,[15],inactive
same,Potency,[10],inactive
same,Potency,[11],inactive
same,Potency,[12],inactive
CC/C(=N\OC/C=C/Cl)C1=C(O)CC(C2CCOCC2)CC1=O (centres undefined),Potency,[1],inactive
same,Potency,[2],inactive
same,Potency,[3],inactive
same,Potency,[4],inactive
same,Potency,[5],inactive
same,Potency,[6],inactive
same,Potency,[7],inactive
same,Potency,[8],inactive
same,Potency,[9],inactive
same,Potency,[15],inactive
same,Potency,[10],inactive
same,Potency,[11],inactive
same,Potency,[12],inactive
same,outcome,[16],inactive
Cc1ccccc1CCl,Potency,[1],inactive
same,Potency,[2],inactive
same,Potency,[3],inactive
same,Potency,[4],inactive
same,Potency,[5],inactive
same,Potency,[6],inactive
same,Potency,[7],inactive
same,Potency,[8],inactive
same,Potency,[9],inactive
same,Potency,[14],inactive
same,Potency,[15],inactive
same,Potency,[11],inactive
same,Potency,[12],inactive
same,outcome,[16],inactive
COc1nn(C(=O)NS(=O)(=O)c2ccccc2OC(F)(F)F)c(=O)n1C,Potency,[1],inactive
same,Potency,[2],inactive
same,Potency,[3],inactive
same,Potency,[4],inactive
same,Potency,[5],inactive
same,Potency,[6],inactive
same,Potency,[7],inactive
same,Potency,[9],inactive
same,Potency,[13],inactive
same,Potency,[14],inactive
same,Potency,[15],inactive
same,Potency,[11],inactive
same,Potency,[12],inactive
same,outcome,[16],inactive
O=C1CN=C(c2ccccc2)c2cc(Cl)ccc2N1CC1CC1,Potency,[1],inactive
same,Potency,[2],21.1 µM (active) and 51 µM (active)
same,Potency,[3],inactive
same,Potency,[4],inactive
same,Potency,[5],inactive
same,Potency,[6],inactive
same,Potency,[7],inactive
same,Potency,[8],inactive
same,Potency,[9],inactive
same,Potency,[10],32.2 µM (active)
same,Potency,[11],inactive
same,Potency,[12],inactive
CCOS(C)(=O)=O,Potency,[1],inactive
same,Potency,[2],inactive
same,Potency,[3],inactive
same,Potency,[4],inactive
same,Potency,[5],inactive
same,Potency,[6],inactive
same,Potency,[7],inactive
same,Potency,[8],inactive
same,Potency,[9],inactive
same,Potency,[14],inactive
same,Potency,[10],inactive
same,Potency,[11],inactive
same,Potency,[12],inactive
same,outcome,[16],inactive
C/C=C/C=O,Potency,[1],inactive
same,Potency,[2],inactive
same,Potency,[3],inactive
same,Potency,[4],inactive
same,Potency,[5],inactive
same,Potency,[6],inactive
same,Potency,[7],inactive
same,Potency,[9],inactive
same,Potency,[13],inactive
same,Potency,[14],inactive
same,Potency,[15],inactive
same,Potency,[11],inactive
same,Potency,[12],inactive
same,outcome,[16],inactive
NCC(CC(=O)O)c1ccc(Cl)cc1 (centres undefined),Potency,[1],inactive
same,Potency,[2],inactive
same,Potency,[3],inactive
same,Potency,[4],inactive
same,Potency,[5],inactive
same,Potency,[6],inactive
same,Potency,[7],inactive
same,Potency,[8],inactive
same,Potency,[9],inactive
same,"activity change, negative = cytotoxicity",[15],-16.4% [at 0.55 µM] (inactive)
same,activation,[10],-5.3% [at 0.756 µM] (inactive)
same,"viability change, negative = cytotoxic",[11],4.15% [at 0.756 µM] (inactive)
same,"activity change, negative = cytotoxicity",[12],1.94% [at 0.55 µM] (inactive)
same,activation,[16],-1.61% [at 0.55 µM] (inactive)
CCCCN(N=O)C(=N)N[N+](=O)[O-],Potency,[1],62.4 µM (active)
same,Potency,[2],49.6 µM (active)
same,Potency,[3],inactive
same,Potency,[4],inactive
same,Potency,[5],inactive
same,Potency,[7],inactive
same,Potency,[8],inactive
same,Potency,[9],inactive
same,Potency,[13],inactive
same,Potency,[15],inactive
same,Potency,[10],inactive
same,Potency,[11],inactive
O=C(O)c1ccccc1C(=O)Nc1cccc2ccccc12,Potency,[1],inactive
same,Potency,[2],inactive
same,Potency,[3],inactive
same,Potency,[4],inactive
same,Potency,[5],inactive
same,Potency,[6],inactive
same,Potency,[7],inactive
same,Potency,[9],inactive
same,Potency,[13],inactive
same,Potency,[14],inactive
same,Potency,[15],inactive
same,Potency,[11],inactive
same,Potency,[12],inactive
same,outcome,[16],inactive
